From PubChem BioAssay (EPA / NIEHS) come the findings set out here.

Inconclusive results are not listed. Activity calls are given as the source filed them. Rule for the calls: active = hit-call score of the fitted dose curve at least 0.9, where 1 is the maximum; inconclusive = response in the unintended direction; inactive = score below 0.9.

Estrogen receptor (Homo sapiens), sequence (P03372 whole entry, looked up, the tested form may be a part): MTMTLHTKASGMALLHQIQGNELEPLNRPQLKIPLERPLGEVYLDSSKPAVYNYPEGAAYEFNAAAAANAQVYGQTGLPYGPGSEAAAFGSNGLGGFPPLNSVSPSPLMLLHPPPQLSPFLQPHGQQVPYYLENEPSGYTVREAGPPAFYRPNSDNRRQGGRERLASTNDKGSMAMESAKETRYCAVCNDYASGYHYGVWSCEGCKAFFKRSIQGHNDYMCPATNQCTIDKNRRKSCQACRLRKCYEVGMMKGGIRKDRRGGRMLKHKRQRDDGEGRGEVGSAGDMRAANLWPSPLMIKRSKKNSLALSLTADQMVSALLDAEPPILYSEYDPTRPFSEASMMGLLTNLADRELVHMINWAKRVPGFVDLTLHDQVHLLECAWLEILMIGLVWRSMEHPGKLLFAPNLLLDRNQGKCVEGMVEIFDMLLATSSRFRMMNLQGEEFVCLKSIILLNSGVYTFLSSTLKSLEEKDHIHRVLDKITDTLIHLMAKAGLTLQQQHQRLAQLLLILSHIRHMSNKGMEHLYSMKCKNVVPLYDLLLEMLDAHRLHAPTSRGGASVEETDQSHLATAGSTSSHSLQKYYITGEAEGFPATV

The target of this test is Estrogen receptor (Homo sapiens) (UniProt P03372). Kind of test: ATG_ERa_TRANS: Attagene TRANS-FACTORIAL HepG2 Assay for human Estrogen Receptor alpha (ERa) (AID 2282970). Particulars: HepG2 Attagene TRANS ERa GAL4 reporter, mRNA. The procedure:
ATG_TRANS is a cell-based, multiplexed-readout assay that uses HepG2, a human liver cell line, with measurements taken at 24 hours after chemical dosing in a 24-well plate.ATG_ERa_TRANS is one of 30 assay component(s) measured or calculated from the ATG_TRANS assay. It is designed to make measurements of mRNA induction, a form of inducible reporter, as detected with fluorescence intensity signals by Reverse transcription polymerase chain reaction (RT-PCR) and Capillary electrophoresis technology.Data from the assay component ATG_ERa_TRANS was analyzed into 1 assay endpoint. This assay endpoint, ATG_ERa_TRANS, was analyzed in the positive analysis fitting direction relative to DMSO as the negative control and baseline of activity. Using a type of inducible reporter, measures of mRNA for gain-of-signal activity can be used to understand the reporter gene at the transcription factor-level as they relate to the gene ESR1. Furthermore, this assay endpoint can be referred to as a primary readout, because this assay has produced multiple assay endpoints where this one serves a reporter gene function. To generalize the intended target to other relatable targets, this assay endpoint is annotated to the nuclear receptor intended target family, where the subfamily is steroidal.
Human liver HepG2 cells are transiently transfected with multiple reporter transcription units (MRTUs) in 6-well plates using FuGene 6 reagent (Roche; 3 ml FuGene/1 mg DNA). The MRTU constructs are regulated by a cis-regulating element (promoter). […] A major difference between the CIS and TRANS system is that in CIS activities of endogenous TFs are measured, whereas the TRANS assay evaluates changes in activities of exogenous, chimeric NR-Gal4 proteins. […] At the end of 24 hour incubation, total RNA was isolated using TriZol reagent (Invitrogen). The isolated RNA is then reverse-transcribed using oligo(dT) primer and Mo-MLV reverse transcriptase (Invitrogen) with DNAse I (Ambion) treatment for 30 min. The one-tenth of the produced cDNA was amplified by PCR using Taq DNA polymerase (Invitrogen) and two reporter sequence-specific primers. The PCR products were fluorescently labeled by primer extension with 6-arboxyfluorescein (6-FAM) 5'-labeled reporter sequence-specific primer (2 min at 95 C, 20 s at 68 C and 10 min at 72 C) and these products were digested with 5U of HpaI (New England Biolabs) for 2h at 37 C. […] The raw capillary electrophoresis data was processed using Attagraph software (Attagene).
As for `CC(C)(COCC1CO1)COCC1CO1` (stereo not given), the outcome was inactive.

On to `Cc1cccc(N=Nc2ccc(N(C)C)cc2)c1`, for which the outcome was inactive.

For the compound `CN(C1CCCCC1)C1CCCCC1`, the compound was called inactive.

As for `CC(C)(c1ccc(O)c(-c2ccccc2)c1)c1ccc(O)c(-c2ccccc2)c1`, the result was inactive.

With `CC(=O)CN(CC(C)=O)N=O`, the compound was classed as inactive.

As to `CC(C)(c1ccccc1)c1cc(-n2nc3ccccc3n2)c(O)c(C(C)(C)c2ccccc2)c1`, the outcome was inactive.

Turning to `CCOP(=S)(OCC)SCSc1cc(Cl)ccc1Cl`, the call was inactive.

In the case of `C=CCN=C=S`, the outcome was inactive.

Take `O=S1(=O)OC(c2cc(Br)c(O)c(Br)c2)(c2cc(Br)c(O)c(Br)c2)c2ccccc21`: the compound was called inactive.

In the case of `O=C(O)c1cc(I)cc(I)c1I`, the compound was classed as inactive.

As to `Cc1ccccc1OP(=O)(Oc1ccccc1)Oc1ccccc1`, the AC50 (commonly the concentration giving half of the maximal activity seen) was 3.57 µM (active).

As to `CC(C)=CC1C(C(=O)OCc2cccc(Oc3ccccc3)c2)C1(C)C` (stereo not given), the AC50 was 12.8 µM (active).

With `N#Cc1ccccc1N`, the result was inactive.

As for `C1CCC(C2CCCCC2)CC1`, the AC50 is 27.9 µM (active).

As for `Nc1nc(=S)[nH][nH]1`, the compound was classed as inactive.

For `O=[N+]([O-])c1cccc2ccccc12`, the AC50 was 39.9 µM (active).

For `O=C(NC(=O)c1c(F)cccc1F)Nc1cc(Cl)c(Oc2ncc(C(F)(F)F)cc2Cl)c(Cl)c1`, the compound was called inactive.

On to `O=S(=O)(Oc1ccc(Cl)cc1)c1ccc(Cl)cc1`, for which the AC50 is 10.7 µM (active).

Turning to `CS(=O)(=O)c1ccc(C(=O)C2C(=O)CCCC2=O)c(Cl)c1COCC(F)(F)F`, the result was inactive.

With `CCN(N=O)C(N)=O`, the call was inactive.

Take `O=C(NC(=O)c1c(F)cccc1F)Nc1cc(Cl)c(OC(F)(F)C(F)C(F)(F)F)cc1Cl` (stereo not given): the result was inactive.

Turning to `Cc1cc(C(F)(C(F)(F)F)C(F)(F)F)ccc1NC(=O)c1cccc(I)c1C(=O)NC(C)(C)CS(C)(=O)=O`, the call was inactive.

As for `NC(=O)CCl`, the compound was called inactive.

Consider `C=CC(=O)OCC(COC(=O)C=C)(COC(=O)C=C)COC(=O)C=C`, for which the compound was classed as inactive.

`O=C(CCl)Nc1ccccc1`: the compound was classed as inactive.

As for `[Cl][Sn]([c]1ccccc1)([c]1ccccc1)[c]1ccccc1`, the compound was classed as inactive.

In the case of `Fc1cccc(Cl)c1CCl`, the compound was classed as inactive.

For the compound `N#Cc1cccnc1`, the call was inactive.

As for `CC(C)CP(=S)(S)CC(C)C`, the outcome was inactive.

In the case of `Oc1c(Br)cc(Br)cc1Br`, the AC50 is 5.59 µM (active).

On to `O=S(=O)(C(Cl)(Cl)Cl)C(Cl)(Cl)Cl`, for which the compound was classed as inactive.

`OC(Cc1ccccc1Cl)(Cn1cncn1)C1(Cl)CC1` (stereo not given): the AC50 was 13.7 µM (active).

`CN(C)c1ccc(N=O)cc1`: the result was inactive.

In the case of `C=CCc1ccccc1O`, the AC50 was 48.6 µM (active).

Regarding `CCOP(=S)(OCC)SCS(=O)(=O)C(C)(C)C`, the compound was classed as inactive.

In the case of `CC(=Cc1ccccc1)[N+](=O)[O-]`, the call was inactive.

Regarding `O=C=Nc1ccc(Cl)cc1`, the compound was classed as inactive.

With `O=C1C=CC(=O)c2ccccc21`, the AC50 was 11.1 µM (active).

`Nc1ccc(Br)cc1`: the outcome was inactive.

On to `CN(CCCC(O)c1cccnc1)N=O` (stereo not given), for which the compound was classed as inactive.
